Test results taken from the supplement of paper PMC10811239.

test system: LEGO organoid PT (PTEN-/-; TP53-/-); test: bioluminescence (viable cell) signal fold change after vs before treatment, normalised to DMSO (ratio); higher = more tumour cell growth / less inhibition; settings: 10 µM; treatment time 6 days
Experimental: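 Luc2-labelled iPSC-derived glioblastoma-like organoids (LEGOs, genotypes PT = PTEN-/-;TP53-/-, PTCC = plus CDKN2A/B-/-, PTN = plus NF1-/-) were treated with 10 uM drug for 6 days (applied every other day) at 37 C. Bioluminescence imaging was done before treatment and 2 days after the last dose. BLI signals were normalised to the DMSO control on the same day and then to the pre-treatment signal (N=3).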

| Compound | bioluminescence |
| --- | --- |
| Cl.NC12CC3CC(CC(C3)C1)C2 [Amantadine hydrochloride] | 0.852 |
| CNC(=O)c1cc(Oc2ccc(NC(=O)Nc3ccc(Cl)c(C(F)(F)F)c3)cc2)ccn1.Cc1ccc(S(=O)(=O)O)cc1 [Sorafenib tosylate] | 0.401 |
| CN1CCN(CCCN2c3ccccc3Sc3ccc(C(F)(F)F)cc32)CC1.Cl.Cl [Trifluoperazine dihydrochloride] | 0.771 |
| Nc1nc(Cl)nc2c1ncn2[C@H]1C[C@H](O)[C@@H](CO)O1 [Cladribine] | 1.81 |
| CC(C)(C)c1cc(C(C)(C)C)c(NC(=O)c2c[nH]c3ccccc3c2=O)cc1O [Ivacaftor] | 0.378 |
| CO[C@@H]1[C@H](N(C)C(=O)c2ccccc2)C[C@H]2O[C@]1(C)n1c3ccccc3c3c4c(c5c6ccccc6n2c5c31)C(=O)NC4 [Midostaurin] | 0.527 |
| N[C@@H](CC(=O)O)C(=O)O [L-Aspartic acid] | 0.844 |
| NC(=O)c1ncn([C@@H]2O[C@H](CO)[C@@H](O)[C@H]2O)n1 [Ribavirin] | 0.826 |
| CC(C)Nc1cccnc1N1CCN(C(=O)c2cc3cc(NS(C)(=O)=O)ccc3[nH]2)CC1.CS(=O)(=O)O [Delavirdine mesylate] | 0.826 |
| CCc1nn(CCCN2CCN(c3cccc(Cl)c3)CC2)c(=O)n1CCOc1ccccc1.Cl [Nefazodone hydrochloride] | 1.4 |
| Oc1c(I)cc(Cl)c2cccnc12 [Clioquinol] | 0.859 |
| CCCCOc1ccc(C(=O)CCN2CCCCC2)cc1.Cl [Dyclonine hydrochloride] | 0.967 |
| Nc1ncnc2c1ncn2[C@@H]1O[C@H](CO)[C@@H](O)[C@H]1OP(=O)(O)O [Adenosine-2'-monophosphate] | 1.31 |
| O=C1Nc2ccc(Cl)cc2[C@@](C#CC2CC2)(C(F)(F)F)O1 [Efavirenz] | 0.965 |
| Nc1[nH]c(=O)ncc1F [Fluorocytosine] | 2.51 |
| Nc1ncnc2c1ncn2[C@@H]1O[C@H](CO)[C@@H](O)[C@H]1O [Adenosine] | 2.1 |
| C[C@]12C=CC(=O)C=C1CC[C@@H]1[C@@H]2C(=O)C[C@@]2(C)[C@H]1CC[C@]2(O)C(=O)CO [Prednisone] | 1.13 |
| CNS(=O)(=O)CCc1ccc2[nH]cc(C3CCN(C)CC3)c2c1.Cl [Naratriptan hydrochloride] | 0.774 |
| CCCCC1C(=O)N(c2ccccc2)N(c2ccccc2)C1=O [Phenylbutazone] | 2.33 |
| CN(C)CC(c1ccc(O)cc1)C1(O)CCCCC1 (stereo not given) [Desvenlafaxine] | 1.01 |

| Compound | bioluminescence |
| --- | --- |
| Cl.OC(CCN1CCCC1)(c1ccccc1)C1CCCCC1 (stereo not given) [Procyclidine hydrochloride] | 1.48 |
| CC(C)Cc1ccc(C(C)C(=O)O)cc1 (stereo not given) [Ibuprofen] | 1.56 |
| C=CC(=O)Nc1cc(Nc2nccc(-c3cn(C)c4ccccc34)n2)c(OC)cc1N(C)CCN(C)C [Osimertinib] | 0.644 |
| Cc1oncc1C(=O)Nc1ccc(C(F)(F)F)cc1 [Leflunomide] | 2.01 |
| Cc1cc(C)cc(OCC2CNC(=O)O2)c1 (stereo not given) [Metaxalone] | 1.24 |
| O=C1CCc2ccc(OCCCCN3CCN(c4cccc(Cl)c4Cl)CC3)cc2N1 [Aripiprazole] | 0.399 |
| CN1CCN2c3ncccc3Cc3ccccc3C2C1 (stereo not given) [Mirtazapine] | 1.1 |
| CC(=O)c1c(C)c2cnc(Nc3ccc(N4CCNCC4)cn3)nc2n(C2CCCC2)c1=O.O=S(=O)(O)CCO [Palbociclib Isethionate] | 3.4 |
| C[C@H](Cn1cnc2c(N)ncnc21)OCP(=O)(O)O [Tenofovir] | 0.702 |
| CN(Cc1cnc2nc(N)nc(N)c2n1)c1ccc(C(=O)N[C@@H](CCC(=O)O)C(=O)O)cc1 [Methotrexate] | 1.94 |
| CCCCCCCCc1ccc(CCC(N)(CO)CO)cc1.Cl [Fingolimod hydrochloride] | 1.07 |
| OC(Cn1cncn1)(Cn1cncn1)c1ccc(F)cc1F [Fluconazole] | 1.04 |
| C[C@@H]1COCCN1c1cc(C2([S@](C)(=N)=O)CC2)nc(-c2ccnc3[nH]ccc23)n1 [Ceralasertib] | 0.917 |
| C[C@H](C(=O)O)c1cccc(C(=O)c2ccccc2)c1 [(S)-(+)-Ketoprofen] | 0.793 |
| CC1(C)S[C@@H]2[C@H](NC(=O)[C@H](N)c3ccc(O)cc3)C(=O)N2[C@H]1C(=O)O.O.O.O [Amoxicillin trihydrate] | 1.03 |
| COc1ccc([C@@H]2CC(=O)c3c(O)cc(O[C@@H]4O[C@H](CO[C@@H]5O[C@@H](C)[C@H](O)[C@@H](O)[C@H]5O)[C@@H](O)[C@H](O)[C@H]4O)cc3O2)cc1O [Hesperidin] | 1.16 |
| Cc1nc2n(c(=O)c1CCN1CCC(c3noc4cc(F)ccc34)CC1)CCCC2O (stereo not given) [Paliperidone] | 1.4 |
| CCN(CC)CCNC(=O)c1c(C)[nH]c(/C=C2\C(=O)Nc3ccc(F)cc32)c1C [Sunitinib] | 0.391 |
| CC(C)Oc1ccc(-c2nc(-c3cccc4c3CC[C@@H]4NCCO)no2)cc1C#N [Ozanimod] | 0.725 |
| Cc1cn(-c2cc(NC(=O)c3ccc(C)c(Nc4nccc(-c5cccnc5)n4)c3)cc(C(F)(F)F)c2)cn1 [Nilotinib] | 2.55 |
